697 NFkB inh: inhibitors of the PMA/ionomycin-induced NF-kB reporter in 697 B cells; 330,000 tested, 0.33% active; inhibition, % at 4 µM; 697 B-cell NF-kB luciferase reporter, 16 h; in the data active = inhibition above about 35%
Mdm2-MdmX inh: disrupts the human Mdm2-MdmX interaction; O15151+Q00987; SaOS-2 split-luciferase Mdm2/MdmX complementation, luminescence; inhibition, % at 8 µM; 330,000 tested, 3% active; AID 485346;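 active = inhibition of at least 50% at 8 µM in the primary screen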
Jurkat NFkB inh: lowers PMA/ionomycin-induced NF-kB signal in Jurkat cells. PMA/ionomycin-induced NF-kB luciferase reporter, luminescence. inhibition, % at 4 µM. 330,000 tested, 0.53% active. AID 435003; in the data active = inhibition above about 50%
CSC inhib: cancer stem cell inhibition; cancer stem cell-like cells viability, luminescence; inhibition, % at 7.5 µM; 300,000 tested, 1.1% active; in the data active = inhibition above about 75%; inconclusive = no clear call, values can overlap the other calls; tested in HMLE shEcad cells
Gli-Sufu antag: antagonists of Gli-Sufu signaling | inhibition, % at 5 µM | 340,000 tested, 0.74% active | Sufu-KO-LIGHT fibroblasts, Gli luciferase reporter luminescence | AID 588413;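 active = inhibition above about 55%, limit read from the data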;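 also: 0% = DMSO-treated cells and 100% = wells with medium but no cells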
Beta apoptosis: blocks beta cell apoptosis; INS-1E cytokine-induced death, ATP luminescence, 48 h; percent of positive-control rescue, neutral wells zero; protection from apoptosis, % (concentration not given with the values); 300,000 tested, 0.8% active;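 active = Every replicate reaches about 75%, or at least half do and their mean reaches it too, limit read from the data; inconclusive = At least half of replicates reach the limit but their mean does not; inactive = Under half of replicates reach the limit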;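 also: 0% = cytokine-treated negative control wells and 100% = positive control rescue; higher means more ATP so stronger rescue from cytokine killing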
Jurkat NFkB conf: inhibitors of the PMA/ionomycin-induced NF-kB reporter in Jurkat cells, retest; shares compounds with Jurkat NFkB inh; Jurkat NF-kB luciferase, 16 h; inhibition, % at 4 µM; 2,700 tested, 27% active;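 active = inhibition reaching about 45% at 4 µM in either replicate, limit read from the data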;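 also: plate controls were PMA/ionomycin stimulated DMSO wells for no effect and unstimulated DMSO wells for full effect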
697 NFkB conf: inhibitors of the PMA/ionomycin-induced NF-kB reporter in 697 B cells, retest | shares compounds with 697 NFkB inh | 697 B-cell NF-kB luciferase, 16 h | AID 449746 | inhibition, % at 4 µM | 2,000 tested, 35% active; in the data active = inhibition mostly above about 28%, no sharp cut-off; inactive = mostly below about 22%
Mdm2 MdmX conf: human Mdm2/MdmX binding inhibition, confirmed. shares compounds with Mdm2-MdmX inh. luminescent assay. inhibition, % at 8 µM. 10,000 tested, 55% active. AID 489028; in the data active = inhibition above about 40%
Full FLuc ctr: counter-screen for Mdm2/MdmX inhibitors: full-length luciferase. SaOS-2 full-length luciferase counterscreen, luminescence. AID 504607. shares compounds with Mdm2-MdmX inh. 6,200 tested, 77% active. inhibition, % at 8 µM;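 active = mean inhibition at 8 µM reaching about 37%, which flags the compound as non-specific, limit read from the data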;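 also: p53-null SaOS-2 cells with luciferase driven by a doxycycline-inducible promoter; compound on cells about two nights before reading with doxycycline added after day one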
* = called active by the depositor; i = inactive; u = inconclusive; x = not tested or not shown. In the library only some 4.5% were active in any assay of this set; here they are far more common.

SMILES	697 NFkB inh	Mdm2-MdmX inh	Jurkat NFkB inh	CSC inhib	Gli-Sufu antag	Beta apoptosis	Jurkat NFkB conf	Mdm2 MdmX conf	Full FLuc ctr	others
Cc1cc(C)cc(C(=O)N2CC(=O)Nc3ccccc32)c1	9	58*	60*	51	x	22	56*	60*	77*
Cc1cc(C2=NNC(=NC3CC3)SC2)c(C)n1-c1ccccc1F	39*	99*	79*	10	93*	37	74*	99*	12	697 NFkB conf=48*
Cn1c(=O)[nH]c(=O)c2c1nc(CN1CCN(c3cccc(Cl)c3)CC1)n2Cc1ccccc1Cl	-31	73*	57*	53	7	x	12	51*	59*
CCCOCCOC(=O)c1[nH]c2c(c1C)C(=O)CC(c1cc(OC)ccc1OC)C2 (centres undefined)	-46	59*	72*	56	6	42	35	52*	83*
Cc1ccc(S(=O)(=O)N2CCC(C(=O)Nc3cc(C(F)(F)F)ccc3N3CCOCC3)CC2)cc1C	9	30	21	9	12	13	x	x	x
CSc1ccccc1OCc1cc(C(=O)N2CCN3CCCC3C2)no1 (centres undefined)	-18	2	-6	0	-11	1	x	x	x
COc1ccc(-[n+]2c(C)cc(/C=C3\Sc4ccccc4N3C)cc2C)cc1	100*	83*	86*	56	x	116*	27	78*	16	697 NFkB conf=-22
CC(=O)Nc1sc2c(c1-c1nc3ccccc3s1)CCN(C(C)C)C2	-34	100*	84*	56	-27	100*	-30	69*	60*
CCOC(=O)c1c(-c2ccc(-c3ccccc3)cc2)csc1NC(=O)CNCCN(C)C	-1	83*	52*	99*	-14	55	10	53*	61*
CCC(=O)Nc1ccc2c(c1)C(=O)c1ccccc1C2=O	-87	-116	-161	7	-65	8	-107	x	x
COc1ccc(C(=O)/C(=C\c2ccco2)N2C=CC=CC2=C(C#N)C#N)cc1	-3	100*	65*	53	43	94*	49*	99*	51*
CC(C)Cc1ccc(C(C)C(N)=NCCc2ccccc2)cc1 (centres undefined)	-25	81*	50*	59	14	11	1	72*	48*
Cc1cc(/C=N/NC(=O)c2cccs2)c(C)n1-c1ccccc1	i	93*	-196	22	-4	-3	0	88*	93*	697 NFkB conf=-38
CCOC(=O)c1[nH]c(C=O)c(C(=O)OCC)c1C	-31	65*	59*	-2	34	24	39	59*	71*
Cc1cc(C)cc(NC(=O)Nc2ccc3c(c2)N(C)C(=O)CS3)c1	-6	46	21	19	1	x	x	x	x
COc1ccc(CCNC(=O)Cn2c(=O)n(-c3cc(F)ccc3F)c(=O)c3sccc32)cc1OC	43*	12	-3	-6	0	3	x	x	x	697 NFkB conf=18
COc1ccc(-c2cc3nc(C)n(N)c(=O)c3s2)cc1	53*	89*	80*	97*	76*	53	83*	88*	56*	697 NFkB conf=49*
COc1cccc(/C=N/Nc2ncnc(Cl)c2N)c1O	-85	100*	56*	157*	79*	127*	13	83*	31
CC[C@@]1(O)C(=O)OCc2c1cc1n(c2=O)Cc2cc3c(N)cccc3nc2-1	77*	100*	81*	56	65*	98*	84*	96*	53*	697 NFkB conf=1
C[C@@H](NC(=O)[C@@H]1Cc2ccccc2CN1C(=O)OC(C)(C)C)C(=O)NC1CCCCC1	-3	-12	-18	24	-11	0	x	x	x
CCN1/C(=C/c2ccc3cc(C)ccc3[n+]2CC)Sc2ccccc21	86*	97*	96*	102*	89*	115*	69*	95*	8	697 NFkB conf=49*
Oc1ccc(C[C@@H]2CNCCN2CCC23CC4CC(CC(C4)C2)C3)cc1	37*	73*	12	13	12	-3	x	24	64*	697 NFkB conf=-3
O=C(Nc1ccc2c(c1)OCO2)c1cnn2c(C(F)(F)F)cc(-c3ccco3)nc12	27	33	1	8	14	0	x	x	x
O=S(=O)(C/C(=C/CO)S(=O)(=O)c1ccccc1)c1ccccc1	-74	89*	72*	3	27	90*	58*	96*	51*
CN(C(=O)CC(NC(=O)c1ccccc1Cl)c1ccccc1)c1ccccc1 (centres undefined)	-8	-4	-7	10	5	3	x	x	x
SMILES	697 NFkB inh	Mdm2-MdmX inh	Jurkat NFkB inh	CSC inhib	Gli-Sufu antag	Beta apoptosis	Jurkat NFkB conf	Mdm2 MdmX conf	Full FLuc ctr	others
Cc1ccc2ccc(C3C(=O)c4ccccc4C3=O)nc2c1	-354	-39	-123	0	-52	22	x	x	x	697 NFkB conf=-176
COc1ccc(-c2c(NC(=O)C(C)C)n(C)c3ccccc3c2=O)cc1	20	13	14	-4	4	-5	x	x	x
c1cc2c(cc1C1=NNC(=NC3CC3)SC1)OCCO2	57*	92*	60*	28	77*	35	78*	86*	56*	697 NFkB conf=24
CCCCn1c(N)c(N(CCC(C)C)C(=O)C2CC(=O)N(CCc3ccc(OC)c(OC)c3)C2)c(=O)[nH]c1=O (centres undefined)	20	22	11	2	-17	-1	x	x	x
O=C1c2c(O)ccc(O)c2C(=O)c2c(NCCNCCO)ccc(NCCNCCO)c21	74*	100*	100*	97*	77*	67	89*	98*	2	697 NFkB conf=-63
OC[C@H]1OC(O)[C@H](O)[C@@H]1O (some centres undefined)	-13	-2	-5	-13	2	1	x	x	x
COc1cc2c(c(OC)c1OC)-c1ccc(OC)c(=O)cc1C(NC(C)=O)CC2 (centres undefined)	-149	60*	63*	50	45	x	60*	58*	118*
COc1cc(/C=C2/SC(=Nc3ccc(O)cc3)NC2=O)ccc1O	-83	74*	59*	26	-22	34	39	72*	68*
COC(=O)[C@H]1C[C@H](O)CN1S(=O)(=O)c1ccc(Br)cc1F	8	28	x	x	7	x	x	x	x
CN(C)c1ccc(-c2nc3cc(N)ccc3o2)cc1	-297	-62	-134	15	-34	3	x	x	x	697 NFkB conf=-202
COc1ccc(CNC(=O)C[C@H]2C[C@H](C(=O)N(C(C)C)C(C)C)[C@@]3(C)c4[nH]c5ccc(Cl)cc5c4CCN3C2=O)cc1OC	2	21	x	x	-7	x	x	x	x
ON=C(CCc1ccccc1)c1ccccc1	x	x	x	x	-66	x	x	x	x

Bioassay records deposited in PubChem by several laboratories.
